# According to ChEMBL document CHEMBL3988442, “University of Dundee, Small-Polar-MMV Screening Library” (2021):
# Among all 53,000 compounds or so, about 900 (1.7%) showed an effect of 50% or more. This is one part of a sample in which strong results are shown more often than they occur.
# System: Mycobacterium tuberculosis
# Assay: Cornell - Phenotypic assay to identify agents that inhibit growth of Mycobacterium tuberculosis
# Assay type: functional
# Parameters: scale not given: direction of the effect not stated beside the values
# Settings: 10 mM as filed; unlikely as a test dose
row,SMILES,Percent Effect [%]
1,CCCNC(=O)NC(C)c1ccccn1 (stereo not drawn),55.13
2,CC(Cn1cccn1)NCc1csc(-c2cccs2)n1 (stereo not drawn),61.96
3,COc1ccc(NC(=O)CCc2c(C)nc3cc(O)nn3c2C)cn1,65.23
4,Cc1ccc(CNCc2cccc(NC(=O)CCN3CCOCC3)c2)s1,14.02
5,CCOC(=O)[C@]12CCCN(Cc3cccs3)C[C@H]1CN(CCOC)C2.O=C(O)C(F)(F)F.O=C(O)C(F)(F)F,11.02
6,Cc1ccc(CN(CC(=O)NC2CCOCC2)c2ccc(F)cc2)o1,92.31
7,CCc1ccc2c(C3CN(C(C)=O)C3)ncn2c1,27.54
8,CN(Cc1cccnc1)[C@@H]1CN(c2ncc(F)cn2)[C@@H]2CCCO[C@H]12,19.63
9,CCc1nc(CNc2nc3c(s2)c(C)nn3C)cs1,82.51
10,CN1CCC(c2cc(CCO)ncn2)C1 (stereo not drawn),-9.182
11,Cc1ncsc1C(=O)N1CCc2nnc(C3CCCCN3C)n2CC1 (stereo not drawn),8.689
12,Cc1ccc(OCCN2CCC(c3nc(C)n4c(C)csc34)CC2)cc1,54.47
13,CCN1N=C(C(=O)N2CCCC(c3nc(C)c(C)s3)C2)CCC1=O (stereo not drawn),-28.99
14,CCn1cc2c(n1)C(COC)CN(Cc1ccoc1)C2 (stereo not drawn),-14.11
15,O=C(c1cc(C2CC2)[nH]n1)N1CCN(Cc2ccc3c(c2)OCO3)CC1,83.19
16,Cc1cc(CNC(=O)NC(C)c2ccc(N3CCOCC3)cc2)no1 (stereo not drawn),-27.63
17,CN(Cc1nc2ccccc2n1C)C(=O)CCc1cscn1,3.18

row,SMILES,Percent Effect [%]
1,CN(Cc1cc2cc(F)ccc2[nH]1)C(=O)C1CC(=O)N(C(C)(C)C)C1 (stereo not drawn),23.39
2,CCCn1ncc(-c2ccnc(NC3CC(C)(C)NC(C)(C)C3)n2)c1C,-32.04
3,CCOc1cc(C)c(-c2cc(N)[nH]n2)cc1OCC,10.44
4,CCS(=O)(=O)N1CCc2ccc(NC(=O)NCCc3ccccc3)cc21,30.28
5,COCC(O)CN1CCC(=O)N(CC=C(C)C)Cc2ccccc21 (stereo not drawn),-1.382
6,O=C(O)C(F)(F)F.O=C(O)C(F)(F)F.c1c(CN2CCCC2)nc2n1CCN(C1CCOCC1)C2,3.362
7,COc1cc(NCc2ncc[nH]2)ccc1Br,-5.052
8,CC(C)(C)n1nnnc1CN(Cc1ccccc1)Cc1ccccc1Cl,7.141
9,Cc1nc(CN2CCC3(C2)CN(C(=O)c2ccc[nH]2)C3)cs1,9.497
10,Cc1cnn(CCNCc2csc(C)n2)c1,2.389
11,CN1CCOC(CNC(=O)C2(c3cccc(C(F)(F)F)c3)CCCC2)C1 (stereo not drawn),17.35
12,O=C1CO[C@H]2CN(Cc3cccc(F)c3F)C[C@@H]2N1C1CCOCC1,-21.84
13,O=C(NCCNC(=O)c1scnc1Cl)c1ccccc1Cl,2.223
14,C[C@@H]1CN(C(=O)c2cc(COc3ccc4c(c3)OCO4)[nH]n2)C[C@H](C)O1,3.14
15,COc1cccc(/C=C/CCN2CCN(S(C)(=O)=O)CC2)c1,79.58
16,CS(=O)(=O)N1CCCCCC1c1cc(-c2ccc(F)cc2)no1 (stereo not drawn),7
